Experimental data: the supplement of paper PMC10849652
Of roughly 7,900 targets only a part is listed; those with a hit were picked by preference. About 0.6% of all pairs of compound and target were hits. Values without a mark were called inactive.

What was measured:
Assay in all cases: log2 fold change, soluble protein after heating vs DMSO (PISA); higher = thermal stabilisation; K562 cells, 10 uM, 30 min; active = over 0.2 and 3.5 SD of the protein, either way, in both replicates (recomputed)
[1] = compound: CN1CCN(CCOc2cc(OC3CCOCC3)c3c(Nc4c(Cl)ccc5c4OCO5)ncnc3c2)CC1 [saracatinib]
In short: (§1)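 Soluble protein was quantified by TMTpro 16plex LC-MS/MS after channel sums were equalised. It was obtained as the supernatant after 21,000xg for 90 min from pooled aliquots of K562 cells (2×10^6 cells/mL, 10 μM compound, 30 min) heated for 3 min across 48°C-58°C and extracted in PBS with 0.5% NP-40 at 4°C. Thermal stability values are relative to control samples and come from duplicates. They are given as log2 fold changes.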

[2] = compound: CN1CCN(c2nc(C3=C(c4c[nH]c5ccccc45)C(=O)NC3=O)c3ccccc3n2)CC1 [sotrastaurin]
In short: as §1

[3] = compound: CN1CC[C@H](c2c(O)cc(O)c3c(=O)cc(-c4ccccc4Cl)oc23)[C@H](O)C1 [alvocidib]
In short: as §1

[4] = compound: CN1CCc2c(c3ccccc3n2Cc2ccc(C(=O)NO)cc2)C1 [Tubastatin A]
In short: as §1

[5] = compound: CNC(=O)C1=CC=CC=C1NC2=NC(=NC=C2Cl)NC3=C(C=C(C=C3)N4CCOCC4)OC
In short: as §1

[6] = compound: CNC(=O)c1ccc(Nc2ncc(C(F)(F)F)c(NCc3nccnc3N(C)S(C)(=O)=O)n2)cc1 [defactinib]
In short: as §1

[7] = compound: CNCc1ccc(-c2[nH]c3cc(F)cc4c3c2CCNC4=O)cc1 [rucaparib]
In short: as §1

[8] = compound: CNc1nc(-c2ccc3c(N)n[nH]c3c2)cc(N2C[C@@H](C(=O)NC3CCCCC3)CC[C@H]2C)n1
In short: as §1

[9] = compound: COC(=O)N[C@@H](C)CNc1nccc(-c2cn(C(C)C)nc2-c2cc(Cl)cc(NS(C)(=O)=O)c2F)n1 [encorafenib]
In short: as §1

[10] = compound: COC(=O)[C@H](CCSC)NC(=O)C1=C(C=C(C=C1)NC[C@H](CS)N)C2=CC=CC=C2
In short: as §1

UniProt Q13523, sequence (Q13523 whole entry, looked up): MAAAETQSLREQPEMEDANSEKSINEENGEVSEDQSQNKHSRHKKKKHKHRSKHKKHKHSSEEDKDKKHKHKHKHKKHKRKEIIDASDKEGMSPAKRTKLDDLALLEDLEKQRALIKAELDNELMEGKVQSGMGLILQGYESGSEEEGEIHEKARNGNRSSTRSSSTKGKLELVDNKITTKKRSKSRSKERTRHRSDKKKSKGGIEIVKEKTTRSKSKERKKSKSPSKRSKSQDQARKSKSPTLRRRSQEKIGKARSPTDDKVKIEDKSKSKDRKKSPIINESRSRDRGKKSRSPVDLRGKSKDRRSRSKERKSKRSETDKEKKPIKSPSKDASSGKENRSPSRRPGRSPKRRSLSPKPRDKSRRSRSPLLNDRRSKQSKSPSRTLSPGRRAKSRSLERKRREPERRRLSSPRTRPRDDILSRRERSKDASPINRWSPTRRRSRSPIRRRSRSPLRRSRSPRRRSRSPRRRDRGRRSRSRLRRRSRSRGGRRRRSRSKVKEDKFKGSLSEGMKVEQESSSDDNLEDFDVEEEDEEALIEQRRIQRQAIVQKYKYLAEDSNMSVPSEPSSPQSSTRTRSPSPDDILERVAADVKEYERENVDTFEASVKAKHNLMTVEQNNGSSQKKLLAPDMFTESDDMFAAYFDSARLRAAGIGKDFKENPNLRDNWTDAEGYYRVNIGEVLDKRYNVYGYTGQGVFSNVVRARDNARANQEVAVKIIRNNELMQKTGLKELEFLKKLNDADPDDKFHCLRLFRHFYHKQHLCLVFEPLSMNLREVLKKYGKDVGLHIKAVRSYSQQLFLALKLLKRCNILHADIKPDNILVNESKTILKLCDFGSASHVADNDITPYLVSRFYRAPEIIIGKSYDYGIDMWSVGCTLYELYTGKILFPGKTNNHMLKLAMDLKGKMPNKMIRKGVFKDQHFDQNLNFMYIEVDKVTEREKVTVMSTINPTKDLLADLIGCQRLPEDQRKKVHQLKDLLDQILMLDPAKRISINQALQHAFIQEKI
UniProt Q99460, sequence (Q99460 whole entry, looked up): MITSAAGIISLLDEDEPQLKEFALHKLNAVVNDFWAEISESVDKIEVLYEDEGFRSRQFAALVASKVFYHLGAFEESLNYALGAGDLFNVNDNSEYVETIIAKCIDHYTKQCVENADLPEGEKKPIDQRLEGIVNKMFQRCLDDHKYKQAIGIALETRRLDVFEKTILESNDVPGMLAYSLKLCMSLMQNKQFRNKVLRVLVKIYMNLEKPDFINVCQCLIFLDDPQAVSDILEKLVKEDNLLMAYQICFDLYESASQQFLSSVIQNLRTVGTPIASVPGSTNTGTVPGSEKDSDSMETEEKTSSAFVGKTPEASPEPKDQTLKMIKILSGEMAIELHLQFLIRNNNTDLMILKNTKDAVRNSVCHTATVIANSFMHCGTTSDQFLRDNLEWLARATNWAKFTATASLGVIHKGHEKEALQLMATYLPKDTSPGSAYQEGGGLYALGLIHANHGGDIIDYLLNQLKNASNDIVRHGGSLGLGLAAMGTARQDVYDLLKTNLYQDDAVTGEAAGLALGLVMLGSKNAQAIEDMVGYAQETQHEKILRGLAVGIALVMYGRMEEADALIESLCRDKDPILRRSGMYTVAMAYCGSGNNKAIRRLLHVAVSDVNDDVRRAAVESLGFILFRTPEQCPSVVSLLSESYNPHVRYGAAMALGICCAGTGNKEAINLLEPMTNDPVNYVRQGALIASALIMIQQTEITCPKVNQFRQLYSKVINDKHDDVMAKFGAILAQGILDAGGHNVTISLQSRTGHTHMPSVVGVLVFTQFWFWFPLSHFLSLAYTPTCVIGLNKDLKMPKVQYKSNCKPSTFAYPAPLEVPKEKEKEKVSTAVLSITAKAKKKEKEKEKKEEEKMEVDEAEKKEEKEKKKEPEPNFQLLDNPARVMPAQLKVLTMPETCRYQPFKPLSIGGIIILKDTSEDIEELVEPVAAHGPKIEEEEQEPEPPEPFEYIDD
UniProt O15162, sequence (O15162 whole entry, looked up): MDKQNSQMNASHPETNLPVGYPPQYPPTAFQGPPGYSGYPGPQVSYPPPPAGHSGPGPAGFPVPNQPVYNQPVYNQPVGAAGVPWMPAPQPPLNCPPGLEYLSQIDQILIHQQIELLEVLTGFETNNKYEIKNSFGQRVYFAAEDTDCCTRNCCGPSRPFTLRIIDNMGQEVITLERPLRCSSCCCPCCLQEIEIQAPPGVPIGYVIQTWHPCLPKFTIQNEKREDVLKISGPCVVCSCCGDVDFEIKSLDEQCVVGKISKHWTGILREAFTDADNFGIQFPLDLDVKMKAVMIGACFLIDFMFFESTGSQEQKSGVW
UniProt Q5H8A4, sequence (Q5H8A4 whole entry, looked up): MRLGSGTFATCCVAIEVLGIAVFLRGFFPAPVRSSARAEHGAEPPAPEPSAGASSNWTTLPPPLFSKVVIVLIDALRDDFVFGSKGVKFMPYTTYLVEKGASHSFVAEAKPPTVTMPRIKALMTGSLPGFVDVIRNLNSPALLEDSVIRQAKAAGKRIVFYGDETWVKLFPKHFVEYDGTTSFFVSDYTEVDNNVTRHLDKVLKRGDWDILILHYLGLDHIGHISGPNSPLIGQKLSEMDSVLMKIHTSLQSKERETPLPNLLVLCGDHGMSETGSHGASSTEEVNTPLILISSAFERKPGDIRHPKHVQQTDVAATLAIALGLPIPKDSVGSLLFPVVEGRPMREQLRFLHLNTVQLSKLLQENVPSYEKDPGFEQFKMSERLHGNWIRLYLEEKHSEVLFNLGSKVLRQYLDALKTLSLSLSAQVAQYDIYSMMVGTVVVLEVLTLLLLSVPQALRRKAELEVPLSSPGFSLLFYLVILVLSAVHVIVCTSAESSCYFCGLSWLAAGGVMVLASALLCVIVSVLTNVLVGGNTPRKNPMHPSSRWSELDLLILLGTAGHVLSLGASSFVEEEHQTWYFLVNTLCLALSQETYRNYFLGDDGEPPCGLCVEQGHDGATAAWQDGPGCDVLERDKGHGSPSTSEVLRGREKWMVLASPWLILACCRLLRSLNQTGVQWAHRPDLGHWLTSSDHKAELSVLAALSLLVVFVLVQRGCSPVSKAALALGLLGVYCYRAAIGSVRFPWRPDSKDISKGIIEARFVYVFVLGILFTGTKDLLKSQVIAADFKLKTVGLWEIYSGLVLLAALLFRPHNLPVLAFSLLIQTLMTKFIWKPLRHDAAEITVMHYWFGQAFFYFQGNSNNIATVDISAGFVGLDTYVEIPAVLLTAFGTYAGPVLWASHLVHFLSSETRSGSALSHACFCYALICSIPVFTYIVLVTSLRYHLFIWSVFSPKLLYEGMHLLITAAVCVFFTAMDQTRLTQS
UniProt Q9NW08, sequence (Q9NW08 whole entry, looked up): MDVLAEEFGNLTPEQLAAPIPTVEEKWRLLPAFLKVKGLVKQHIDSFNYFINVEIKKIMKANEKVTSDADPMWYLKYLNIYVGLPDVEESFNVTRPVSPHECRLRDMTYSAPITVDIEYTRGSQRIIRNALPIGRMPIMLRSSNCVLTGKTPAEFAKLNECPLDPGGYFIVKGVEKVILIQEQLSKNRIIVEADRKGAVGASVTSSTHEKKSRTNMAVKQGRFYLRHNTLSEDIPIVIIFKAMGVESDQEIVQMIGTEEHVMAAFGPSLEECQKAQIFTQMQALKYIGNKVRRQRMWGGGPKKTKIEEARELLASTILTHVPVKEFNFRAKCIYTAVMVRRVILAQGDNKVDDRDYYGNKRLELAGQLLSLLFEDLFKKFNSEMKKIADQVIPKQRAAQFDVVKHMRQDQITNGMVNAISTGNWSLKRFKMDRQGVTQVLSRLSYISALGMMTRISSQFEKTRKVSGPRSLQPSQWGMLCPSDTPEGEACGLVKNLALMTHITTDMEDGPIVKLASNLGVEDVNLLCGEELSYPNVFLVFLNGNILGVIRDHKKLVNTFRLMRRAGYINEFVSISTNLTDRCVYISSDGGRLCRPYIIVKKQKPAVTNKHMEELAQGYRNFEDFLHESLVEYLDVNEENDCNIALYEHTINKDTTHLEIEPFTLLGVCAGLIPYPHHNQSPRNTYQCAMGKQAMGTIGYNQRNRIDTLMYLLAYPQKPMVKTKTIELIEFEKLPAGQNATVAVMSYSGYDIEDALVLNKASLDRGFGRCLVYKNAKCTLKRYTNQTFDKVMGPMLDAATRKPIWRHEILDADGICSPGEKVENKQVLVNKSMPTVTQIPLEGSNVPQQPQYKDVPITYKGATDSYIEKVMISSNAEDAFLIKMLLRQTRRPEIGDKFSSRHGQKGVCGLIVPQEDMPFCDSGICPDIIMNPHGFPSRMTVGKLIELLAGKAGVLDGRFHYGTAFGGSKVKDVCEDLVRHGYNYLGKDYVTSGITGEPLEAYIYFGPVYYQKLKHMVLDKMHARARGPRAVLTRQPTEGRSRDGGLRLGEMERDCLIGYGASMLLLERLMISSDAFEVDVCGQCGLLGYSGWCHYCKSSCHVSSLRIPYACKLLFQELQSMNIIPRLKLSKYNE
UniProt Q9UHX1, sequence (Q9UHX1 whole entry, looked up): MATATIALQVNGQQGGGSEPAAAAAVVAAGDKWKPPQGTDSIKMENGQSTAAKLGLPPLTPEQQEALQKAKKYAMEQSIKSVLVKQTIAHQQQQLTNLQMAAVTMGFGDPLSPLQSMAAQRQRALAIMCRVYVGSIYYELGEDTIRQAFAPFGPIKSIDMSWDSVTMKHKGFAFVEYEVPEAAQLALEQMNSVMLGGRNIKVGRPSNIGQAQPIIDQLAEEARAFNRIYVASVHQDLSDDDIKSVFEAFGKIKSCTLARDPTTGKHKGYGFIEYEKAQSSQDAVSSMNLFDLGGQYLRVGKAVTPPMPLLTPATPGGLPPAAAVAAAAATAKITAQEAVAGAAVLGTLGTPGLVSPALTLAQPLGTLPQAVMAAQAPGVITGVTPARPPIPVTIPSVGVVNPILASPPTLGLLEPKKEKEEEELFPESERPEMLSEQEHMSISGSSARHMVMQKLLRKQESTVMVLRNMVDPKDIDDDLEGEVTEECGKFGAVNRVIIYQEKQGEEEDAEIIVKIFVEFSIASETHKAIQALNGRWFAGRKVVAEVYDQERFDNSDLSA
UniProt P06454, sequence (P06454 whole entry, looked up): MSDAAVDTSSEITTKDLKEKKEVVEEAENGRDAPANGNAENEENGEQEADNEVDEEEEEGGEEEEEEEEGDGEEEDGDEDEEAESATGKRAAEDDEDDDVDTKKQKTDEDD

Row | Target | log2 fold change [1] | log2 fold change [2] | log2 fold change [3] | log2 fold change [4] | log2 fold change [5] | log2 fold change [6] | log2 fold change [7] | log2 fold change [8] | log2 fold change [9] | log2 fold change [10]
1 | POLR2C (UniProt P19387) | -0.096 | -0.015 | 0.204 | -0.049 | -0.043 | 0.133 | 0.059 | 0.03 | 0.002 | -0.045
2 | PLIN2 (UniProt Q99541) | -0.033 | -0.243 | 0.01 | 0.015 | 0.026 | -0.006 | -0.012 | -0.001 | 0.002 | 0.047
3 | PUF60 (UniProt Q9UHX1) | 0 | -0.035 | -0.138 | 0.048 | -0.197 | -0.173 | -0.003 | -0.007 | 0.049 | -0.012
4 | PRPF4B (UniProt Q13523) | -0.064 | -0.047 | -0.052 | 0.085 | -0.209 | -0.32 | 0.022 | -0.146 | 0.02 | 0.046
5 | PSMC4 (UniProt P43686) | -0.041 | -0.011 | 0.047 | -0.026 | -0.032 | 0.074 | 0.039 | 0.037 | 0.019 | 0.005
6 | PARG (UniProt Q86W56) | 0.003 | -0.102 | -0.19 | 0.051 | -0.113 | -0.068 | 0.044 | 0.115 | 0.034 | -0.025
7 | PDE4DIP isoform 4 (UniProt Q5VU43) | -0.028 | -0.064 | 0.017 | 0.064 | -0.065 | 0.021 | -0.057 | 0.007 | -0.015 | 0.035
8 | RAB11FIP1 (UniProt Q6WKZ4) | 0.021 | -0.094 | -0.028 | 0.005 | 0.045 | -0.16 | -0.012 | -0.043 | 0.052 | -0.019
9 | PCGF2 (UniProt P35227) | -0.029 | 0.04 | -0.074 | 0.039 | -0.057 | -0.129 | 0.024 | 0.122 | 0.071 | 0.027
10 | PCBP2 isoform 3 (UniProt Q15366) | -0.023 | -0.084 | -0.148 | 0.025 | -0.032 | -0.187 | 0.041 | 0.013 | 0.075 | -0.058
11 | PRPSAP2 (UniProt O60256) | 0.011 | 0.084 | 0.003 | -0.018 | -0.017 | 0.01 | -0.014 | 0.03 | -0.004 | -0.012
12 | PTMA (UniProt P06454) | 0.016 | -0.026 | -0.034 | 0.098 | -0.07 | -0.108 | 0.02 | 0.01 | -0.05 | -0.059
13 | PRKCB isoform 2 (UniProt P05771) | -0.006 | -0.343 (active) | -0.014 | -0.004 | 0.012 | -0.03 | 0.001 | -0.03 | 0.031 | -0.001
14 | PARP1 (UniProt P09874) | -0.025 | -0.104 | -0.004 | 0.037 | 0.094 | -0.089 | 1.05 (active) | 0.038 | 0.079 | -0.04
15 | PLSCR1 (UniProt O15162) | 0.052 | 0.024 | 0.003 | 0.025 | -0.058 | 0.006 | -0.015 | 0.082 | -0.006 | 0.006
16 | PCNT (UniProt O95613) | -0.06 | 0.115 | 0.067 | -0.069 | -0.098 | 0.154 | -0.116 | 0.019 | 0.037 | 0.091
17 | PURA (UniProt Q00577) | 0.061 | 0.063 | 0.321 | 0.001 | 0.059 | 0.347 | 0.309 | 0.076 | 0.086 | 0.04
18 | POLR3B (UniProt Q9NW08) | -0.056 | -0.129 | -0.074 | -0.045 | -0.004 | -0.03 | -0.032 | -0.047 | 0.039 | -0.028
19 | PPP2R5C isoform 4 (UniProt Q13362) | -0.04 | 0.009 | -0.063 | 0.012 | -0.068 | -0.083 | -0.003 | -0.032 | 0.06 | -0.025
20 | PIGG (UniProt Q5H8A4) | -0.02 | -0.015 | -0.011 | -0.037 | 0.013 | 0.175 | -0.013 | 0.27 (active) | 0.07 | -0.057
21 | PRKCQ (UniProt Q04759) | -0.034 | -0.903 (active) | -0.185 | 0.017 | -0.047 | -0.03 | 0.003 | 0.002 | 0.043 | -0.025
22 | PTTG1IP (UniProt P53801) | 0.021 | -0.03 | 0.004 | -0.085 | 0.062 | -0.011 | 0.013 | -0.246 | -0.052 | 0.129
23 | PSMD1 (UniProt Q99460) | -0.033 | -0.064 | 0.051 | 0.016 | 0 | 0.087 | -0.003 | 0.048 | 0.062 | 0.018
24 | PDCD6 (UniProt O75340) | 0.038 | -0.014 | -0.003 | 0.001 | 0.026 | -0.017 | -0.048 | -0.153 | 0.002 | 0.004
25 | PTGES3 (UniProt Q15185) | -0.023 | -0.057 | -0.215 | 0.023 | 0.088 | -0.205 | -0.059 | 0.034 | 0.032 | -0.068
26 | PPIL4 (UniProt Q8WUA2) | -0.012 | -0.072 | -0.071 | -0.005 | -0.123 | -0.108 | 0.07 | 0.024 | 0.086 | -0.031
27 | PLBD2 (UniProt Q8NHP8) | 0.033 | 0.031 | 0.006 | 0.01 | 0.029 | -0.025 | -0.115 | -0.008 | 0.005 | 0.038
28 | PSMB6 (UniProt P28072) | -0.027 | -0.017 | 0.115 | 0.019 | -0.022 | 0.089 | -0.043 | 0.011 | 0.03 | 0.017
29 | PRPF38B (UniProt Q5VTL8) | 0.011 | -0.006 | -0.073 | -0.027 | -0.287 (active) | -0.27 (active) | -0.08 | -0.039 | 0.015 | 0.044
30 | PTPMT1 (UniProt Q8WUK0) | -0.037 | -0.059 | -0.008 | -0.063 | 0.027 | -0.07 | -0.118 | -0.019 | 0.044 | 0.045
